The supplement of paper PMC10338343
± gives the standard deviation.

These sequences were tested on MILI (PIWIL2) piRISC loaded with piRNA #1 (26 nt) (assay: pre-steady-state target cleavage rate (min^-1); guide: piRNA #1 5'p-UGAGGUAGUAGGUUGUAUAGUAUCCA; MIWI and MILI are mouse PIWI proteins and EfPiwi is from a freshwater sponge; tags in brackets are library labels; higher = faster piRNA-guided slicing of the target). Conditions: auxiliary factor: 500 nM mouse GTSF1.
Procedure, shortened: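 In this Cleave-'n-Seq assay, uncleaved targets were sequenced and normalised to depth and to weakly complementary targets. They came from a transcribed, DNA-blocked target RNA library […] mixed with 1 nM active affinity-purified piRISC carrying one synthetic guide, with or without 500 nM GTSF1 partner protein, in HEPES–potassium acetate buffer at 33 °C for 0–8 or 0–960 min. After three trials were pooled and k3 was capped at 0.0001 min^-1, the pre-steady-state cleavage rate was obtained from a burst-and-steady-state fit.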
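Also: 1 nM active piRISC with 0.1 nM target library at 33 °C single turnover.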

Sequence | pre-steady-state target cleavage rate
GGAGACCUAUGAUUACAAGCUUCUACCUCA | 0.00347 ± 0.0023
GGAGUGGAUACUAUACUUGCUACUACCUCA | 0.0633 ± 0.0052
GGAGACCAUUCUAUACAACCAACUACCUCA | 0.0079 ± 0.0026
GGAGACCUAUCUAUACAACCUACGACCUCA | 0.0973 ± 0.013
GGAGACCUUACUAUACAACCUACUACCAGA | 0.107 ± 0.017
GGAGACCUAACAAUAGAACCUACUACCUCA | 0.0656 ± 0.012
GGAGACCUAUCUAUACAACGUUCUACCUCA | 0.00394 ± 0.0033
GGAGACCUAUCUAUUCAACCUAGUACCUCA | 0.00955 ± 0.0033
GGAGACCUAUCUAUACAAGCUACUACCACA | 0.278 ± 0.019
GGAGACCAUACUAAUGAACCUACUACCUCA | 0.0422 ± 0.011
GGAGACCUUACUAUUGAACCUACUACCUCA | 0.137 ± 0.013
GGAGACCUAUGAUAUGUAGGAACUACCUCA | < 0.0001
GGAGACCUAUCUAUACAACCUAGUACCUCA | 0.0209 ± 0.0054
GGAGACCUUUCUAUACAACGUACUACCUCA | 0.013 ± 0.003
GGAGACCUAUGUAUACAACGUACUUCCUCA | 0.0105 ± 0.0026
GGAGACCAUACUAUUGAACCUACUACCUCA | 0.153 ± 0.013
GGAGACCUAUCUAUUCAACCUACUAGCUCA | 0.0826 ± 0.014
GGAGACCUUACUAUACAACGUUCUACCUCA | 0.00546 ± 0.0015
GGAGACCUAUGUUUACAACCUACUACCACA | 0.0147 ± 0.0041
GGAGACCUAUGAUAUCAAGCUACUACCACA | 0.00606 ± 0.0028

Sequence | pre-steady-state target cleavage rate
GGAGACCUAACUAUACAACCUACGUACCUCA | 0.0356 ± 0.015
GGAGACCUAUGUAUACUACGUACUACCUCA | 0.00798 ± 0.0023
GGAGACCUAUGAUAACAUCCUACUACCUCA | 0.00447 ± 0.0023
GGAGACCUAUCUAUACAACCUACUUCCUCA | 0.0646 ± 0.012
GGAGACCUAUGAUAUGUACCUACUACGAGA [g5:g13:cont:t1A] | < 0.0001
GGAGACCUUACUUUACAACCAACUACCUCA | 0.00491 ± 0.0033
GGAGUGGAUACUAUAGAACCAACUACCUCA | 0.00293 ± 0.0022
GGAGACCAUACUAUACAACCUACUCACCUCA | 0.169 ± 0.015
GGAGACCUUACUAUACAACCUACUUCGUCA | 0.0614 ± 0.015
GGAGACCUAACUAUACAACCUACAACCUCA | 0.108 ± 0.026
GGAGACCAUACAAUACAACCUUCUACCUCA | 0.012 ± 0.0035
GGAGAGGAUACUAUACAAGCUACUACGUCA | 0.19 ± 0.02
GGAGACCUAUGAUAUGUAACCUACUACCUCA | 0.017 ± 0.0038
GGAGACGAUAGUAUACUACCUACUACCUCA | 0.148 ± 0.012
GGAGACCUAUCUAAACAACCUACUUCCUCA | 0.0303 ± 0.0063
GGAGACCUUACUAAACAACCUACUACCUCA | 0.112 ± 0.012
GGAGACGAAACUAUAGAACCUACUACCUCA | 0.146 ± 0.014
GGAGACCUAACUUUUCAACCUACUACCUCA | 0.0456 ± 0.014
GGAGACGAUAGUAUACAACCUUCUACCUCA | 0.00961 ± 0.003
GGAGACGAUACUAUACAACCUACAAGCUCA | 0.0171 ± 0.0086
